# MCF10A rereplic: inducers of DNA re-replication in MCF 10A breast cells | AID 624296 | Potency, µM (doses to about 46.1 µM), inactives show top-dose activity, positive = re-replication, usual class: activators | MCF 10A DNA re-replication, Hoechst nuclear intensity, 48 h | hit rate 2.9% among 350,000; also: potency is read from the fitted curve at half-maximal effect; % of control where 0% means no effect; nearly all actives have a fitted effect of over 50% in size
# TDP1 cell CPT: growth inhibition of DT40 Tdp1-/-;hTDP1 cells with camptothecin (screen for TDP1 inhibitors) | chicken DT40 Tdp1-/-;hTDP1 cells + 20 nM CPT, ATP luminescence, 48 h | AID 686979 | Potency, µM (titrated, usually from 46.2 µM), for inactives: at the highest dose activity change, negative = growth inhibition, actives largely listed as inhibitors | hit rate 12% among 420,000; also: potency is read from the fitted curve at half-maximal effect; % is scaled to controls: 0 for no effect and ±100 for the full control effect; nearly all actives have a fitted effect of over 55% in size
#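 Chicken DT40 Tdp1-/- cells complemented with human TDP1, 400 cells/well, exposed to compounds plus 20 nM camptothecin for at least 48 h at 37 C; viability read as ATP content by CellTiter-Glo luminescence.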
# BCR signal inh: blocks chronic active B-cell receptor signaling; ABC-DLBCL IkBa-CBG/CBR reporter, luminescence ratio, 4 h; Potency, µM (top dose mostly 46.1 µM), for the others: at the highest dose activity change, negative = inhibition, usual class: inhibitors; hit rate 0.05% among 340,000; AID 493014; active = well fitted inhibition curve with a large enough effect in the signal ratio, with a control signal flat, not every such curve was filed as active; inconclusive = small, poorly fitted or top-dose-only effect, or effect the other way, or a change in a side signal; the % refers to the signal ratio;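 also: potency is read from the fitted curve at half-maximal effect; plate controls were basal doxycycline-induced cells for no effect and cells given 10 µM MG132 for full effect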
#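 Compounds up to 46 uM were incubated four hours with TMD8 cells whose green CBG68 luciferase is fused to IkappaBalpha; red CBR luminescence normalised the signal, and concentration-effect curves were fitted to fusion, red and ratio data.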
# SW480 rereplic: inducers of DNA re-replication in SW480 colon cancer cells; SW480 DNA re-replication, Hoechst DNA content imaging, 48 h; Potency, µM (doses to about 46.1 µM), without a hit: at the highest dose re-replication activation, most hits filed as activators; hit rate 1.8% among 340,000; also: potency is read from the fitted curve at half-maximal effect; % of control where 0% means no effect; nearly all actives have a fitted effect of over 55% in size
#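 Treated cells incubate 48 hr (37 C, 5% CO2), are stained 40 min with Hoechst, and nuclear fluorescence is enumerated; a rise in nuclei with high DNA signal marks re-replication.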
# DT40 TDP1 no CPT: qHTS for Inhibitors of human tyrosyl-DNA phosphodiesterase 1 (TDP1): qHTS in cells in absence of CPT; DT40 Tdp1-/- hTDP1 cells, no CPT, ATP luminescence, 48 h; Potency, µM (titrated, usually from 46.2 µM), for inactives: at the highest dose activity change, negative = growth inhibition, usual class: inhibitors; hit rate 15% among 420,000; AID 686978, 2013; also: potency is read from the fitted curve at half-maximal effect; % is scaled to controls: 0 for no effect and ±100 for the full control effect; nearly all actives have a fitted effect of over 55% in size
#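 Chicken DT40 Tdp1-/- cells complemented with human TDP1, screened without camptothecin (DMSO vehicle only), 400 cells/well. Compounds pin-transferred, cells incubated at 37 °C for at least 48 hr. Growth read as ATP-dependent luminescence (CellTiter-Glo, 30 min at RT).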
# IL-1B inflam inh: blocks inflammasome-driven IL-1 beta release; activity change, % at 57.5 µM; THP-1 LPS/ATP IL-1B secretion, AlphaLISA, 16 h; stronger effect = lower value; AID 743279; hit rate 4.7% among 360,000; in the data active = activity change below about -50%; inconclusive = mostly about -30% to -49%; also: % is scaled to controls: 0 for no effect and ±100 for the full control effect
#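 THP-1 cells pretreated 1 hr with compounds (up to 57.5 uM final), then stimulated with LPS (250 ng/mL final) plus ATP (1.25 mM final); secreted IL-1B measured by AlphaLISA after 16 hr, decreased signal indicating inhibition.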
# Starred values were filed as active, the others as inactive; i = inactive; ? = inconclusive; . = no result shown; [ ] = remark or other dose. Most compounds without a hit are left out; they make up all but 19% or so of the library. Unless noted, calls follow the shape of the dose curve; as a rule, active = well fitted curve in the direction sought with a large enough effect; inconclusive = small, poorly fitted or top-dose-only effect, or another doubt; inactive = no such curve, though single readings can be large; an effect the other way counts as inactive or inconclusive.
SMILES,MCF10A rereplic,TDP1 cell CPT,BCR signal inh,SW480 rereplic,DT40 TDP1 no CPT,IL-1B inflam inh
O=P(C(=S)Nc1ccccc1Cl)(c1ccccc1)c1ccccc1,.,9.2µM*,.,.,14.6µM*,24.9
O=S(=O)(NCc1cn2ccsc2n1)c1cccs1,1.5%,-1.7%,4.4%,-0.3%,-14.6%,13.5
O=C(C[n+]1cc(-c2ccccc2)n2c1CCCCC2)c1ccc(Br)cc1,-7.8%,20.6µM*,-8.7%,-7.6%,23.1µM*,-76.9*
COc1cccc2c1OCC([C@@H]1C[C@H]3CN(Cc4cccc(Cl)c4)C(=O)[C@]34CCCN14)=C2,9.0%,16.4µM*,-1.1%,-1.3%,?,-60.8*
O=C(/C=C/c1ccccc1Br)c1ccc2c(c1)OCO2,?,20.6µM*,?,?,23.1µM*,-18.9
Cc1cc(S(=O)(=O)NCC(c2ccc3c(c2)OCO3)N2CCOCC2)ccc1F (stereo unspecified),13.5%,?,11.4%,5.3%,?,-12.8
Cc1cccc(NC(=O)CNC(=O)Cc2ccc(S(=O)(=O)N3CCOCC3)s2)c1C,3.9%,0.9%,-2.7%,-28.4%,-0.2%,9.5
CCn1c(SCc2c(F)cccc2Cl)nc(=O)c2c(C(=O)OC)cc(C3CC3)nc21,.,-7.6%,.,.,?,.
Cc1ccc(NC(=O)c2ccc(-n3c(C)nnc3C)cc2)cc1F,.,-23.3%,.,.,-29.8%,.
COC(=O)c1ccc(CSc2ccc3nnc(-c4cccc(F)c4)n3n2)o1,15.8%,-82.3%,-1.3%,?,7.31µM*,-7.2
CCOC(=O)COc1ccc2c(C)c(CCN(CC)CC)c(=O)oc2c1Cl,4.6%,?,.,-2.0%,?,.
COc1ccccc1CNc1cncnc1,0.2%,-9.1%,2.3%,-0.7%,0.9%,18.7
Cc1ccc(-c2csc(NC(=O)c3ccc([N+](=O)[O-])o3)n2)cc1,4.11µM*,?,6.9%,6.51µM*,?,-105.7*
CC(C)Sc1ncc(Cl)c(C(=O)N(Cc2ccc(F)cc2)C2CCS(=O)(=O)C2)n1 (stereo unspecified),.,?,.,.,23.1µM*,.
CC(C)(C)NC(=O)/C(=C/c1ccco1)c1ccccc1,0.2%,-27.6%,-0.3%,-0.7%,-14.2%,-4.0
COC(=O)[C@]1(Cc2ccccc2)N[C@H](c2ccc(-c3ccccc3)cc2)[C@@H]2C(=O)N(C)C(=O)[C@@H]21,0.7%,?,?,-1.7%,?,-21.0
O=C(O)CCC(=O)N1N=C(c2ccccc2)CC1c1cccs1 (stereo unspecified),-3.2%,14.0%,13.2%,0.4%,-13.1%,0.9
CCOc1ccc(NC(=O)C(CC)n2c(=O)c(-c3ccccc3NC(C)=O)nc3ccccc32)cc1 (stereo unspecified),.,18.4µM*,.,.,?,.
CCS(=O)(=O)N1CCN(c2ccc(C(=O)NC34CC5CC(CC(C5)C3)C4)cc2[N+](=O)[O-])CC1,15.7%,11.6µM*,-0.3%,-10.8%,7.31µM*,29.0
C(=N\c1ncnc2sccc12)/NOCc1ccccc1,-2.2%,23.1µM*,?,-3.0%,9.2µM*,?
CN(C)CCNC(=O)c1ccc(Cl)s1,15.5%,-6.2%,?,0.4%,-0.9%,2.1
Cn1cnnc1Sc1ccc(C(=O)NCCC23CC4CC(CC(C4)C2)C3)cc1[N+](=O)[O-],28.0%,10.3µM*,5.5%,.,?,9.0
CC(Oc1ccccc1F)C(=O)NNC(=O)CCNC(=O)c1ccccc1Cl (stereo unspecified),-10.0%,-28.2%,-9.1%,-12.0%,-4.5%,-8.8
CCc1cccc2c(C(=O)COC(=O)/C=C/c3ccc(O)c(OC)c3)c[nH]c12,-52.2%,?,?,21.9%,18.4µM*,?
Cc1ccc(NC(=S)/N=C(\N)Nc2nc(C)c3cc(C)ccc3n2)c(C)c1,?,20.6µM*,?,-15.9%,11.6µM*,-17.0

# Compound activity from PubChem BioAssay.
